Assay results taken from PubChem BioAssay (Tox21).
Results filed as inconclusive are left out. Active and inactive are the calls of the source. The call rests on the fitted dose curve; in most records, active means well fitted activation curve with a large enough effect in the signal ratio in the repeat runs, with a control signal flat (not every such curve was filed as active); inconclusive means weak or mixed curves; inactive means flat fitted curve, though single readings scatter; the % refers to the signal ratio.

experiment: qHTS assay for small molecule activators of the heat shock response signaling pathway (AID 743210); details: HeLa HSE-bla reporter, beta-lactamase ratio, 5 h; series mostly up to 62.6 µM
Description: U.S. Tox21 Program National Center for Advancing Translational Sciences [NCATS] NIH Chemical Genomics Center [NCGC] U.S. Environmental Protection Agency [EPA] National Institutes of Environmental Health Sciences [NIEHS] National Toxicology Program [NTP] U.S. Food and Drug Administration [FDA] Tox21 Assay Overview: Various chemicals, environmental and physiological stress conditions may lead to the activation of heat shock response/ unfolded protein response (HSR/UPR). There are three heat shock transcription factors (HSFs) (HSF-1, -2, and -4) mediating transcriptional regulation of the human HSR. To identify the compounds that activate HSR signaling, HSE-bla HeLa cell line (Invitrogen, Carlsbad, CA, USA) containing a beta-lactamase reporter gene under the control of the heat shock response elements was used to screen the Tox21 10K compound library.
Tox21 Assay Protocol Summary: The CellSensor HSE-bla HeLa cells (Invitrogen, Carlsbad, CA, USA) were dispensed at 1500 cells/6uL/well into 1536-well black wall/clear bottom plates using a Multidrop combi (Thermo Fisher Scientific, Waltham, MA) dispenser. After the assay plates were incubated at 37 C and 5% CO2 overnight, 23 nL of compounds dissolved in DMSO, positive controls or DMSO only was transferred to the assay plate by a Pintool station (Kalypsys, San Diego, CA). The plates were incubated at 37 C for 5 h. After 1 uL of LiveBLAzerTM B/G FRET substrate was added using a Flying Reagent Dispenser (Beckman Coulter, Indianapolis, IN, USA), the plates were incubated at room temperature for 2.5 h, and fluorescence intensity was measured by an Envision plate reader (PerkinElmer, Shelton, CT).

SMILES	outcome
CCCOC(=O)c1ccc(O)cc1	inactive
SC1CCCCC1	inactive
CN1CC[C@H](c2c(O)cc(O)c3c(=O)cc(-c4ccccc4Cl)oc23)[C@H](O)C1	inactive
CN(C/C=C/c1ccccc1)Cc1cccc2ccccc12	inactive
CCC(C)(C)c1ccc(CC(C)CN2C[C@@H](C)O[C@@H](C)C2)cc1 (stereo partly specified)	inactive
CC(O)(c1ccc(Cl)cc1)c1ccc(Cl)cc1	inactive
CN[C@H]1CC[C@@H](c2ccc(Cl)c(Cl)c2)c2ccc(S(N)(=O)=O)cc21	inactive
CN1CCN(CCCN2c3ccccc3Sc3ccc(Cl)cc32)CC1	inactive
Oc1ccc(Cl)cc1C1CCCC1	inactive
O=C1CCCCCCCCCCCCCC1	inactive
COc1c(Br)cc(Br)c(C)c1Br	inactive
